Assay outcomes from PubChem BioAssay.
RE007 growth inh: less growth of the S. pombe RE007 Vpr strain | Potency, µM (top dose mostly 92.2 µM), for inactives: top-dose activity change, negative = less growth, hits mostly inhibitors | 360,000 tested, 0.21% active | AID 651644 | S. pombe RE007 Vpr strain, BacTiter-Glo ATP luminescence, 24 h; active means well fitted falling curve with a large enough effect; inconclusive means small, poorly fitted or top-dose-only effect; inactive means no such curve, though single readings can be large or run the other way; further: nearly all actives have a fitted effect of over 50% in size
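Fission yeast RE007 carrying one integrated HIV-1 vpr copy, seeded at OD 0.01 in PMG+AL medium with 23 nL pinned compound. Grown 24 h at 30 degrees; viability read by BacTiter-Glo luminescence after 5 min.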
AmpC detergent: inhibitors of E. coli AmpC beta-lactamase with detergent. AmpC hydrolysis of nitrocefin, absorbance 480 nm, 0.01% Triton. AID 485294. Potency, µM (top dose mostly 114 µM), for inactives: at the top dose activity change, negative = inhibition, actives largely listed as inhibitors. 370,000 tested, 0.041% active;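 further: 0% = no-compound wells and -100% = no-enzyme wells; nearly all actives have a fitted effect of over 25% in size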
Target sequence (P00811 whole entry, looked up): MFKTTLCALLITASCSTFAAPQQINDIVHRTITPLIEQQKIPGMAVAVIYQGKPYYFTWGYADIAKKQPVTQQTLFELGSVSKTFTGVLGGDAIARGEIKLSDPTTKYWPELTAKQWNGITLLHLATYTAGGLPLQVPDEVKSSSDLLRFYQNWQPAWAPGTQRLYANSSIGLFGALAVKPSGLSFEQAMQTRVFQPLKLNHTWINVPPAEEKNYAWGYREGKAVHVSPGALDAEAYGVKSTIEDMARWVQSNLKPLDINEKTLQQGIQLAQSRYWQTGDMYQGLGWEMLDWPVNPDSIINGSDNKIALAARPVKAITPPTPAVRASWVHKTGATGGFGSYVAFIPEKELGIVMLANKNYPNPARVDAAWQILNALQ
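AmpC (5.3 nM in the dispensed reagent) in 20 mM phosphate pH 7.0 with 0.01% (detergent screen) or 0.0001% Triton X-100 was preincubated with compounds for 15 min at room temperature. Nitrocefin was then added from an 800 uM solution, and hydrolysis was followed at 480 nm.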
Sm TGR block: S. mansoni TGR enzyme inhibition. Q962Y6. AID 485364. Potency, µM (top dose mostly 114 µM), inactives show top-dose activity change, negative = inhibition, usual class: inhibitors. purified TGR, DTNB reduction, TNB absorbance 405 nm. 360,000 tested, 3% active; further: nearly all actives have a fitted effect of over 60% in size
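Kinetic colorimetric format: TGR-catalysed, NADPH-driven DTNB reduction monitored via TNB absorbance. Enzyme dispensed at 20 nM; compound exposure 15 min at room temperature before reaction start.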
AmpC inh no detg: inhibitors of E. coli AmpC beta-lactamase without detergent; P00811; AmpC nitrocefin hydrolysis, absorbance 480 nm, 0.0001% Triton; Potency, µM (highest dose often 57.1 µM), for the others: at the top dose activity change, negative = inhibition, most hits filed as inhibitors; 330,000 tested, 0.52% active; AID 485341;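 further: plate controls were no compound for no effect and no enzyme for full effect; nearly all actives have a fitted effect of over 20% in size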
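20 mM phosphate pH 7.0 + 0.01% (detergent screen) or 0.0001% Triton X-100; 5.3 nM AmpC reagent; cpd preinc 15 min RT; nitrocefin (800 uM stock) to start; A480 q20 s × 4 min; Activity was normalised to no-enzyme and no-compound control wells.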
AMA1 RON2 block: AMA1-RON2 (P. falciparum) interaction inhibition. AlphaScreen AMA1-biotinylated RON2 peptide binding. Potency, µM (top dose mostly 58.2 µM), inactives show at the highest dose activity change, negative = inhibition, most hits filed as inhibitors. 360,000 tested, 0.2% active;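 further: 0% = vehicle wells and -100% = peptide control; nearly all actives have a fitted effect of over 45% in size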
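AMA1 (3D7) with his tag at 25 nM final met compounds first, then biotinylated RON2 peptide at 25 nM; detection used donor plus acceptor beads, 10 µg/mL apiece, read by AlphaScreen after 30 min at room temperature.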
* hit, by the source's call; ? = inconclusive; / = no result given; [ ] = dose if it differs, or a comment. This is a sample that favours compounds with a hit; in the whole collection about 3.2% have one here. Unless noted, the call rests on the fitted dose curve; in most records, active means well fitted curve in the direction sought with a large enough effect; inconclusive means small, poorly fitted or top-dose-only effect, or another doubt; inactive means no such curve, though single readings can be large; an effect the other way counts as inactive or inconclusive. Unless noted, on the % scale 0 is the no-effect control and ±100 the full control effect; potency means the concentration at half of the fitted maximal effect.

SMILES	RE007 growth inh	AmpC detergent	Sm TGR block	AmpC inh no detg	AMA1 RON2 block
O=C(CCN1C(=O)/C(=C/c2ccc(F)cc2)SC1=S)NC1C=CS(=O)(=O)C1 (stereo unspecified)	0.1%	1.4%	-0.9%	-1.8%	8.1%
COc1cc(/C=N/NP(=S)(c2ccccc2)c2ccccc2)ccc1O	13.6%	?	-9.2%	-50.3%	15.7%
COc1cc(C(=O)n2nc(C)c(Sc3ccc(Cl)cc3)c2C)cc(OC)c1OC	/	21.5%	-0.8%	/	/
O=C1/C(=C/c2ccco2)Cc2ccccc21	-18.4%	-7.3%	-29.5%	-11.7%	-29.7%
Cc1cc(Cl)ccc1-n1c(CCC(=O)O)ccc1-c1cccs1	/	4.3%	28.2µM*	/	/
Cc1cccc(-n2c(=O)c3c4c(sc3n3cnnc23)CCCC4)c1	/	13.4%	?	/	/
COc1ccc(N2C(=O)CC(N3CCN(c4ccccc4F)CC3)C2=O)cc1 (stereo unspecified)	-23.8%	-1.5%	?	-2.0%	16.0%
COc1ccc(C(C[N+](=O)[O-])c2c(C)[nH]n(-c3ccccc3)c2=O)cc1 (stereo unspecified)	11.2µM*	-2.1%	17.8µM*	-31.2%	-1.9%
CCc1cccc(NC(=O)Cn2c(C(=O)OC)cc3occc32)c1	/	-7.1%	-22.7%	/	/
CS(=O)(=O)c1nc(S(=O)(=O)c2ccc(Cl)cc2)c(NCc2ccccn2)s1	5.4%	?	35.5µM*	-23.4%	4.8%
CCOC(=O)c1c(-c2ccccc2)nc2c(C)cccn12	14.1µM*	-10.4%	5.3%	19.7%	0.7%
C=CCN=c1scc(-c2ccc3c(c2)NC(=O)CO3)n1/N=C(\C)c1ccccn1	5.6%	-12.4%	35.5µM*	-25.9%[11.4 µM]	4.6%
Cc1oc(-c2ccccc2)nc1CS(=O)CC(=O)NC1CCCCCC1 (stereo unspecified)	4.0%	-10.5%	7.08µM*	52.1%	0.0%
Cc1ccc(/C=C/C(=O)NCCc2ccccc2)o1	1.7%	5.6%	3.16µM*	0.0%	-10.7%
CCOC(=O)CNC(=O)Nc1cc(C(=O)NCc2ccc(C(C)C)cc2)ccc1N1CCCC1	/	1.1%	6.6%	/	/
O=C(O)/C=C/S(=O)(=O)c1ccc2ccccc2c1	-8.7%	-3.7%	0.891µM*	-12.7%	-8.2%
COc1cccc2cc(-c3nnc(Nc4ccccc4C)s3)c(=O)oc12	/	-1.8%	2.2%	/	/
O=c1[nH]c(=S)n(C2CC2)c(O)c1/C=N/Nc1ccccc1	164.0%	-11.3%	20µM*	12.6µM*	28.1%
CCOC(=O)C(Cc1c[nH]c2ccccc12)NC(=O)COc1ccc(Cl)c(C)c1 (stereo unspecified)	/	-4.2%	-1.3%	/	/
CN(C)/N=C/C=C1\CCC/C(=C\c2ccc(F)c(F)c2)C1=O	4.4%	2.5%	15.8µM*	-8.7%[2.29 µM]	?
NC(=O)c1ccsc1NC(=O)CCS(=O)(=O)c1ccc(Cl)cc1	6.4%	3.1%	3.16µM*	-20.6%	1.5%
O=C(O)[C@H]1Cc2ccccc2CN1S(=O)(=O)c1ccc(F)cc1	18.5%	-4.5%	3.5%	3.4%	1.5%
Cc1nc(N2CCN(C(=O)c3ccco3)CC2)c2c3c(sc2n1)CCC3	-17.5%	?	?	22.6%	-4.1%
O=C(Nc1cccc(C(F)(F)F)c1)c1ccc2c(c1)nnn2C1CCCC1	/	-4.9%	11.9%	/	/
NC(=O)c1c(NC(=O)CS(=O)(=O)c2ccc(Cl)cc2)sc2c1CCCC2	/	-6.3%	-5.7%	/	/
O=C(COc1ccccc1)Nc1ccc(S(=O)(=O)N2CCCCCC2)cc1	0.2%	4.9%	8.6%	-49.4%	-18.8%
O=C(Oc1ccc(N(C(=O)c2ccncc2)S(=O)(=O)c2ccc(F)cc2)cc1)c1ccncc1	1.1%	-3.2%	28.2µM*	73.0%	-0.1%
COc1cc(CN2CCN(S(=O)(=O)c3ccc(NC(C)=O)cc3)CC2)cc(OC)c1OC	/	-0.1%	1.7%	/	/
CCOc1cc(-c2nc(-c3ccc(-c4ccc(OC)cc4)nc3OC)no2)cc(OCC)c1OCC	/	18.8%	11.1%	/	/
Cn1cccc1/C=C1/C(=O)NC(=S)N(Cc2ccc(F)cc2)C1=O	-0.5%	3.9%	25.1µM*	?	-7.3%
